Data as given in PubChem BioAssay AID2314 (National Center for Advancing Translational Sciences (NCATS), 2010).
About 37,000 (12%) of roughly 300,000 compounds were called active. No stated cut-off is given here; in the data, active means max response mostly above about 13% (no sharp cut-off); inactive means mostly below about 14%. Shown is part of a subset that was picked to be rich in actives.

Test: Cycloheximide Counterscreen for Small Molecule Inhibitors of Shiga Toxin; further: read at 38.3 µM for the half of the compounds with a filed dose; 0% is about no effect
Details: cell reporter, cycloheximide protein synthesis inhibition counterscreen; active compounds read high

Row | SMILES | max response
1 | Cc1nn(CC(=O)Nc2ccc3c(c2)OCO3)c(C)c1[N+](=O)[O-] | 0.353% (inactive)
2 | Cc1cccc(N2CCN(C(=O)c3cnn4c(C(F)F)cc(-c5ccccc5)nc34)CC2)c1C | -1.97% (inactive)
3 | Cc1ccc(NC(=O)c2sc3nc(N)c(C#N)cc3c2N)cc1 | 41% (active)
4 | COc1cccc(-n2c(N)cc(=O)nc2SCC(=O)Nc2cc(C)on2)c1 | -3.66% (inactive)
5 | O=c1oc2ccccc2cc1-c1cn(-c2ccccc2)c(=S)[nH]1 | 7.59% (inactive)
6 | Oc1ccc(-c2onc3ccc(Cl)cc23)cc1 | 15.4% (inactive)
7 | Cc1ccc(NC(=O)Cn2cccc2C2=NC(c3ccccc3)CO2)c(C)c1 (stereo not given) | -4.36% (inactive)
8 | COc1ccc(N2CCN(S(=O)(=O)CCNC(=O)C34CC5CC(CC(C5)C3)C4)CC2)cc1 | -6.7% (inactive)
9 | COC(=O)c1nc(NC(=O)c2ccccc2)n[nH]1 | -3.23% (inactive)
10 | S=C(Nc1ccc(Br)cc1Cl)NC1CCN(Cc2ccccc2)CC1 | -4.37% (inactive)
11 | COc1cc(OC)c(C(=O)NC2CC(C)(C)NC(C)(C)C2)cc1OC | -1.33% (inactive)
12 | CC(/C=N/NC(=O)c1ccncc1)=C\c1ccco1 | 10.3% (inactive)
13 | O=C(NCCN1CCOC1=O)C1CCC(=O)N(CCc2ccc(Cl)cc2)C1 (stereo not given) | -3.62% (inactive)
14 | Oc1ccc(Cl)cc1C1C=C(c2ccc3c(c2)OCO3)NC(c2ccc(F)c(Br)c2)N1 (stereo not given) | 50.7% (active)
15 | O=C(CSc1nnc(-c2ccco2)n1CC1CCCO1)c1ccccc1 (stereo not given) | 8.39% (inactive)
16 | Cn1c(=O)n(C)c2cc(C(=O)Nc3ccc(Br)cc3)ccc21 | 5.85% (inactive)
17 | Cc1nn(CC(=O)N2CCCCC2)c(=O)c2nn(-c3ccccc3)c(C)c12 | -0.579% (inactive)
18 | Cc1sc2ncn(CC(=O)NCCCC(=O)NCc3ccc(F)cc3)c(=O)c2c1C | -1.09% (inactive)
19 | CCOC(=O)c1c(/N=C/C2C(=O)CC(C)(C)CC2=O)sc(C)c1C | -5.69% (inactive)
20 | CNC(=O)c1csc(-c2ccccc2)n1 | 13.6% (active)

Row | SMILES | max response
21 | NNC(=O)c1cccc(COCC(F)(F)C(F)F)c1 | 9.81% (inactive)
22 | Cc1ccc(OCc2cc(C(=O)N(C)CCc3ccccc3)no2)cc1C | 62.4% (active)
23 | C=CCn1c(=O)c(C(=O)NCc2ccc3c(c2)OCO3)c(O)c2ccccc21 | -4.21% (inactive)
24 | O=C(CN1CCCCCC1)Nc1ccc(Br)cc1Br | 15.8% (inactive)
25 | CCC1(CC)Cc2ccccc2-c2nc(CCl)[nH]c(=O)c21 | -3.16% (inactive)
26 | CC(C)Cn1c(N2CCN(C(=O)/C=C/c3ccccc3)CC2)nc2ccccc21 | 3.07% (inactive)
27 | CN1C(=O)/C(=C\c2ccc(-c3ccccc3)o2)SC1=S | 9.37% (active)
28 | CN1CCN(/N=C2/C(=O)Nc3ccc([N+](=O)[O-])cc32)CC1 | 9.26% (inactive)
29 | CN(C)/C=C/C(=O)c1ccccc1F | 5.51% (inactive)
30 | COc1ccc(NC(=O)N2CCCC(c3nc(-c4ccc(F)cc4)no3)C2)cc1 (stereo not given) | 27.8% (active)
31 | CCCC(=O)N1CCN(c2nnc(-c3ccc(C)cc3)c3ccccc23)CC1 | -7.1% (inactive)
32 | COCCNC(=O)/C(C#N)=C/c1nc(N(C)C)n(-c2ccc(F)cc2)c1Cl | 6.45% (inactive)
33 | Cc1ccc(Nc2c(F)c(F)c(F)c(F)c2C(=O)O)c(C)c1 | -3.03% (inactive)
34 | Cc1cccc(NC(=O)c2sc(-c3ccccc3)nc2-c2ccc([N+](=O)[O-])cc2)c1 | -2.46% (inactive)
35 | O=C(C1CCN(S(=O)(=O)c2ccc(Br)s2)CC1)N1CCN(C2CCCCC2)CC1 | 3.94% (inactive)
36 | CN1C(=O)/C(=C/c2ccc(C(=O)NC3CCCC3)cc2)Oc2ccccc21 | 7.07% (inactive)
37 | CCOc1ccccc1-c1cc(C(=O)N2CCOCC2)c2ccccc2n1 | -3.29% (inactive)
38 | COCCCNC(=O)/C(C#N)=C/c1c(N2CCCCCC2)nc2ccccn2c1=O | 5.95% (inactive)
39 | O=C(CSCc1ccccc1)Nc1ccccc1 | 54.4% (active)
40 | Cn1cc(CCC(=O)N2CCCC(C(=O)c3ccc(C(C)(C)C)cc3)C2)cn1 (stereo not given) | 7.09% (inactive)

Row | SMILES | max response
41 | CC(=O)NC1=NN(C(C)=O)C(C)(c2ccc(C)cc2)S1 (stereo not given) | -3.23% (inactive)
42 | Cc1cc(OCCCN2CCN(Cc3ccccc3)CC2)ccc1[N+](=O)[O-] | 2.14% (inactive)
43 | Cc1nn(Cc2ccccc2Cl)c(Cl)c1C(=O)OC(C(=O)NC(N)=O)C(C)C (stereo not given) | -4.81% (inactive)
44 | CCOC(=O)C1(Cc2ccc(Cl)cc2)CCN(C(C)CCn2cccn2)CC1 (stereo not given) | -3.1% (inactive)
45 | CC(=O)NC(Cc1ccc(F)c(F)c1)C(=O)NC1CCN(c2nnnn2-c2ccccc2)CC1 (stereo not given) | -1.76% (inactive)
46 | O=C(CC1NCCNC1=O)Nc1cc(Cl)cc(Cl)c1 (stereo not given) | -5.54% (inactive)
47 | Cc1ccc(C(=O)NNC(=O)OC(C)(C)C)c(Cl)c1 | 23.3% (active)
48 | CC(=O)N1c2ccc(S(=O)(=O)N3CCCC(C(=O)Nc4ccc(C)cc4C)C3)cc2CC1C (stereo not given) | -0.234% (inactive)
49 | O=C(COC(=O)CCC(=O)c1cccs1)NCc1ccco1 | 1.52% (inactive)
50 | O=C(Nc1ccccc1)N1CCN(C(=O)Nc2ccccc2)CC1 | -0.439% (inactive)
51 | COc1ccccc1C(=O)Nc1ccnn1C1CCN(Cc2cnn(C)c2)CC1 | 0.446% (inactive)
52 | COc1ccc(NC(=O)CSc2nc(C)cs2)cc1 | 27.7% (active)
53 | CCOC(=O)c1ccc(CS(=O)c2ccc(Cl)cc2)o1 (stereo not given) | 25.3% (active)
54 | COCCCNC(=O)C1CC(=O)N(CCc2ccc(F)cc2)C1 (stereo not given) | -0.645% (inactive)
55 | C/C(=N\NC(=O)Cc1ccccc1[N+](=O)[O-])c1cccnc1 | -0.525% (inactive)
56 | O=C(NCc1ccco1)c1nc(-c2ccccc2)n(-c2ccccc2)n1 | -1.99% (inactive)
57 | COc1ccccc1N=C(C)C1=C(O)COC1=O | -3.1% (inactive)
58 | C=CCn1c(=S)sc2c(=O)[nH]c(C)nc21 | 6.52% (inactive)
59 | O=C(c1ccc[nH]c1=S)N1CCN(S(=O)(=O)c2ccc(Br)cc2Cl)CC1 | -2.01% (inactive)
60 | O=C(CCN1C(=O)c2ccccc2C1=O)Nc1cccc(F)c1 | -3.51% (inactive)
